20 compounds from PubChem BioAssay (NCATS) can be followed below.

Holding throughout (test): Primary qHTS to identify gynecologic anti-cancer compounds using libraries of approved drugs and bioactive compounds (AID 1345084); further: nearly all actives have a fitted effect of over 55% in size
One assay relates to C33A. To be noted: Gynecologic cancer cell panel viability, ATPlite luminescence, 48 h; series mostly up to 57.5 µM. The gist of the method:
(§1)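 Luminescence from the ATPlite ATP-monitoring reagent indicates viable cell number; lower signal means cytotoxicity. Cells received compound 16 h after seeding and were exposed for 48 h across five concentrations.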

In another assay the test system is CASKI. As to conditions: Gynecologic cancer cell panel viability, ATPlite luminescence, 48 h; series mostly up to 57.5 µM. Put shortly:
as §1
(In general: ATP-based viability assays read luminescence as a measure of living cells.)

For a further assay, the system named is Es-2. As to conditions: Gynecologic cancer cell panel viability, ATPlite luminescence, 48 h; series mostly up to 57.5 µM. Put shortly: as §1
The test system of the next assay is HeLa. As to conditions: Gynecologic cancer cell panel viability, ATPlite luminescence, 48 h; series mostly up to 57.5 µM. The gist of the method: as §1
For a further assay, the system named is Hek293T. To be noted: Gynecologic cancer cell panel viability, ATPlite luminescence, 48 h, control line for the selectivity index; series mostly up to 57.5 µM. The gist of the method:
as §1

The next assay has as its system JEG-3. To be noted: Gynecologic cancer cell panel viability, ATPlite luminescence, 48 h; series mostly up to 57.5 µM. The gist of the method: as §1
In a further assay the test system is OV90. As to conditions: Gynecologic cancer cell panel viability, ATPlite luminescence, 48 h; series mostly up to 57.5 µM. Put shortly: as §1
The next assay relates to CAOV3. As to conditions: Gynecologic cancer cell panel viability, ATPlite luminescence, 48 h; series mostly up to 57.5 µM. The gist of the method:
as §1

Results filed as inconclusive are left out. Unmarked numbers belong to inactive results. Activity calls are given as the source filed them. The call rests on the fitted dose curve; in most records, active means well fitted cell-killing curve with a large enough effect; inconclusive means small, poorly fitted or top-dose-only effect, or effect the other way; inactive means flat fitted curve, though single readings scatter.
Potency means the concentration at half of the fitted maximal effect.

With `C[C@@H]1C(=O)O[C@H]2[C@H](O)[C@@]34[C@@H]5OC(=O)[C@@]3(O[C@@H]3OC(=O)[C@@H](O)[C@@]34[C@H](C(C)(C)C)[C@H]5O)[C@@]12O`, the Potency result with C33A, in the assay on CASKI, in the assay with Es-2, with HeLa, with Hek293T and with JEG-3 was “inactive” throughout. Moreover, the Potency result with OV90 was “inactive”.
With `CCC1NC(=O)C2C(Cl)C(Cl)CN2C(=O)C(C(C)O)NC(=O)CC(c2ccccc2)NC(=O)C(CO)NC1=O` (stereo not drawn), the Potency entry in the assay on C33A, in the assay on CAOV3, in the assay on CASKI, in the assay on Es-2, in the assay on HeLa and in the assay on Hek293T was “inactive” in each case. The Potency entry in the assay on JEG-3 and in the assay on OV90 was “inactive” throughout.
Consider `CC(C)(O)[C@H]1O[C@H]2CC[C@@]3(C)[C@@](O)(CC[C@H]4Cc5c([nH]c6ccccc56)[C@@]43C)C2=CC1=O`, for which the Potency result in the assay on C33A, in the assay on CASKI, in the assay on Es-2, in the assay with HeLa, in the assay on Hek293T and with JEG-3 was “inactive” in each case. For the same compound, the Potency result with OV90 was “inactive”.
Take `COc1cc(C(=O)O[C@H]2[C@@H]3C=CO[C@@H](O[C@@H]4O[C@H](CO)[C@@H](O)[C@H](O)[C@H]4O)[C@@H]3[C@@]3(CO)O[C@@H]23)ccc1O`: the Potency entry with C33A, in the assay on CAOV3, in the assay on CASKI, with Es-2, in the assay on HeLa and in the assay on Hek293T was “inactive” throughout. The Potency entry in the assay on JEG-3 and with OV90 was “inactive” in each case.
For the compound `COC(=O)C1(C)CCC(O)C2(C)c3c(O)cc(C(C)C)cc3C(O)C(OC(C)=O)C12` (stereo not drawn), the Potency entry in the assay on C33A, in the assay with CAOV3, in the assay on CASKI, in the assay with Es-2, in the assay with HeLa and in the assay on Hek293T was “inactive” throughout. Moreover, the Potency result with JEG-3 and with OV90 was “inactive” throughout.
For the compound `O=C(O)c1ccnc2cc(C(OCCN3CCCCC3)c3ccccc3Cl)[nH]c12` (stereo not drawn), the Potency result in the assay with C33A, in the assay on CASKI, with Es-2, in the assay with HeLa, in the assay with Hek293T and in the assay on JEG-3 was “inactive” each time. Moreover, the Potency result with OV90 was “inactive”.
Consider `C[C@H]1C(=O)O[C@H]2[C@H](O)[C@]34C5OC(=O)[C@]3(O[C@@H]3OC(=O)[C@H](O)C34[C@H](C(C)(C)C)[C@H]5O)C12O` (stereo partly drawn), for which the Potency result in the assay on C33A, with CAOV3, with CASKI, in the assay on Es-2, in the assay with HeLa and with Hek293T was “inactive” in each case. Also, the Potency result with JEG-3 and in the assay on OV90 was “inactive” in each case.
Turning to `OC1(c2ccc(Cl)cc2)c2ccccc2C2=NCCN21` (stereo not drawn), the Potency entry in the assay on C33A, with CAOV3, in the assay with CASKI, with Es-2, with HeLa and in the assay on Hek293T was “inactive” in each case. In addition, the Potency result with JEG-3 and in the assay on OV90 was “inactive” each time.
In the case of `CC12CCC3C(CCC4(O)CC(O)CCC34C=O)C1(O)CCC2C1=CC(=O)OC1` (stereo not drawn), the Potency with C33A is 1000 nM (active); in the assay on CAOV3, 2000 nM (active); with CASKI, 7080 nM (active); with Es-2, 1120 nM (active); in the assay with HeLa, 1780 nM (active); in the assay with Hek293T it was 1260 nM (active). The Potency in the assay on OV90 is 7080 nM (active).
As to `CCC(C)(C#N)O[C@@H]1O[C@H](CO)[C@@H](O)[C@H](O)[C@H]1O` (stereo partly drawn), the Potency result in the assay with C33A, in the assay with CAOV3, in the assay with CASKI, in the assay on Es-2, with HeLa and in the assay on Hek293T was “inactive” each time. The Potency result in the assay with JEG-3 and in the assay on OV90 was “inactive” throughout.
Turning to `CC[C@H]1CN2CC[C@H]1C[C@H]2[C@H](O)c1ccnc2ccc(OC)cc12`, the Potency entry in the assay on C33A, in the assay on CASKI, in the assay on Es-2, in the assay on HeLa, in the assay on Hek293T and in the assay on JEG-3 was “inactive” each time.
Consider `CCOc1ccccc1-n1c(C(C)N2CCN(C(=O)COc3ccc(Cl)cc3)CC2)nc2ccccc2c1=O` (stereo not drawn), for which the Potency entry with C33A, with CASKI, with HeLa and with OV90 was “inactive” each time. The Potency in the assay with Es-2 is 3980 nM (active).
In the case of `C=C[C@H]1CN2CC[C@H]1C[C@@H]2[C@@H](O)c1ccnc2ccccc12`, the Potency entry with C33A, with CASKI, with Es-2, in the assay with HeLa, in the assay on Hek293T and with JEG-3 was “inactive” throughout. In the assay on OV90, the Potency entry was “inactive”.
With `CN1[C@H]2C[C@H](OC(=O)[C@H](CO)c3ccccc3)C[C@@H]1[C@@H](O)C2`, the Potency entry in the assay on C33A, in the assay on CASKI, with Es-2, with HeLa, in the assay on Hek293T and in the assay on JEG-3 was “inactive” each time. The Potency entry in the assay with OV90 is “inactive”.
In the case of `Cc1cc(C(=O)CN2CCCC2)c(C)n1-c1ccc(F)cc1`, the Potency entry in the assay on C33A, in the assay with CASKI, in the assay on Es-2, with HeLa, in the assay with Hek293T and in the assay with JEG-3 was “inactive” each time. The Potency entry in the assay with OV90 is “inactive”.
Consider `CN1[C@@H]2CC[C@H]1CC(OC(=O)C1C=Nc3ccccc31)C2` (stereo partly drawn), for which the Potency entry with C33A, in the assay with CASKI, in the assay on Es-2, in the assay on HeLa, in the assay with Hek293T and in the assay on JEG-3 was “inactive” in each case. Also, the Potency result with OV90 is “inactive”.
Consider `C=C[C@H]1[C@H](O[C@@H]2O[C@H](CO)[C@@H](O)[C@H](O)[C@H]2O)OC=C2C(=O)OCC[C@H]21`, for which the Potency result in the assay with C33A, in the assay on CASKI, with Es-2, with HeLa, in the assay on Hek293T and in the assay on JEG-3 was “inactive” throughout. The Potency entry with OV90 is “inactive”.
On to `COc1c(C(C)C)cc2c(c1O)[C@@]1(C(=O)O)CCCC(C)(C)C1CC2` (stereo partly drawn), for which the Potency result in the assay with C33A, in the assay with CASKI, in the assay on Es-2, in the assay with HeLa, with Hek293T and in the assay on JEG-3 was “inactive” throughout. For the same compound, the Potency entry in the assay on OV90 is “inactive”.
As for `C=CC(C)(C)c1[nH]c2cccc3c2c1C[C@@H]1[C@@H]3[C@@H](OC(C)=O)[C@H](C)CN1C`, the Potency entry in the assay with C33A, with CASKI, with Es-2, with HeLa, with Hek293T and in the assay on JEG-3 was “inactive” throughout. Besides, in the assay with OV90, the Potency entry is “inactive”.
For the compound `COC(=O)C1(C)CCC(O)C2(C)c3cc(O)c(C(C)C)cc3C(O)C(OC(C)=O)C12` (stereo not drawn), the Potency result in the assay with C33A, in the assay on CASKI, with Es-2, in the assay with HeLa, with Hek293T and in the assay with JEG-3 was “inactive” in each case. Moreover, the Potency result in the assay with OV90 is “inactive”.
